Here are results for 19 compounds from PubChem BioAssay.

Several values for one entry are separate records, joined by “and”; a condition that tells them apart may be missing. Equal entries are not always repeated. Records with an inconclusive call do not appear. Activity calls are given as the source filed them. Unless noted, how the calls were made is not given here.

The nature of assay [1]: rescue of PC12 cells from polyQ htt toxicity – LDH release (AID 1610). As to conditions: PC12 mutant huntingtin toxicity, final LDH at 4 uM, stronger effect = lower value.
Assay [2] can be described thus: glutamate transport activators, MN-1 cells, MN-1 cell line (AID 1612).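 Further: tested at 1 µM final; 0% = mean of DMSO vehicle wells on each plate; positive means more glutamate uptake than control and negative means less.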 As to conditions: MN-1 motor neuron cells, stronger effect = higher value.
Assay [3] is described as follows: GFP-Q80 aggregate reduction, neuronal-like cells, cell-based, NGF-treated PC12, GFPQ80 (AID 1614).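 Further: lower means fewer inclusions and 0 means no inclusions at all.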 As to conditions: PC12 NGF-treated GFP-polyQ80 inclusion reduction.
The nature of assay [4]: 75Q-TubH aggregate inhibition, S. cerevisiae, yeast (AID 1616). As to conditions: S. cerevisiae 75Q-TubH polyglutamine aggregation suppression; stronger effect = higher value.
Assay [5] can be described thus: P. berghei load reduction in hepatocytes – cell-based, HepG2, luciferase luminescence, HepG2 viability, primary screen (AID 624349; in the data active means parasite load remaining mostly below about 12%, no sharp cut-off; inactive means mostly above about 10%;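 further: 100% = mean of DMSO negative control wells on the same plate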). As to conditions: P. berghei liver stage in HepG2, luciferase luminescence, concentration not given here; parasite load remaining: stronger effect = lower value; viability: measured here: HepG2 viability without parasites.
A short description of assay [6]: Wnt pathway potentiators raising nuclear beta-catenin – imaging, WNT3A-conditioned medium, mouse C2C12, NPC library, primary screen (AID 1117326; in the data active means nuclear beta-catenin stimulation mostly above about 4.2%, no sharp cut-off; inactive means mostly below about 10%). As to conditions: stronger effect = higher value.
Assay [7] is described as follows: compounds altering circadian rhythm period length – cell-based, LOPAC library, luminescence reporter (AID 2774).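 Further: values are relative to mean of DMSO wells on each plate.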 As to conditions: circadian reporter cells, at 7 µM, actives lie on both sides.
Assay [8] is described as follows: compounds altering viability of human ES cells (AID 493140).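 Further: cells exposed to compounds for four days before counting.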 As to conditions: human embryonic stem cell survival screen; stronger effect = higher value.
In assay [9] the test system is Hepatitis C virus NS3 helicase. Nature of the assay: blockers of NS3h binding to ssDNA – biochemical, fluorescence polarization, LOPAC1280 library, primary screen (AID 687035; in the data active means inhibition above about 37%). As to conditions: Purified HCV NS3 helicase, Cy5-dT15 ssDNA binding fluorescence polarization; stronger effect = higher value; concentration not given here.
Assay [10] is described as follows: compounds altering Cy5-DNA-NS3h complex signal – biochemical, LOPAC1280, artefact control for HCV NS3 helicase inhibitor project (AID 687037). As to conditions: Cy5-DNA-NS3h complex fluorescence interference counterscreen. (In general: A counterscreen serves to expose hits that act by an unwanted route or on another target.)

Compound `CC(=O)Nc1ccc(S(=O)(=O)Nc2ccc([N+](=O)[O-])cc2)cc1` showed a normalised LDH release in [1] of 0.673. Further, the glutamate uptake change in [2] turned out to be 20.4%. In [3], the inclusion score worked out at 2. The same compound returned an aggregation suppression score in [4] of 1.23. Also, in assay [5], the parasite load remaining was 152% (inactive) and 62.3% (inactive); the viability is 92.2% and 117%. For the same compound, the nuclear beta-catenin stimulation in assay [6] (at 10 µM) was 1.1% (inactive). Further, the nuclear beta-catenin stimulation in assay [6] (stimulation, at 2 µM) worked out at 1.4%.

In the case of `C#CCN(C)Cc1ccccc1`, the glutamate uptake change in [2] was -1.37%. Also, the inclusion score in assay [3] was determined as 2. In [4], this compound showed an aggregation suppression score of 1.43. Moreover, the period change in [7] is 0.06 h (inactive). Further, the survival in assay [8] is 31.2 (inactive). In addition, in [5], the parasite load remaining is 33.9% (inactive) and 101% (inactive) and 59.8% (inactive); the viability was 48.5% and 89.5% and 94.1%. Besides, the inhibition in assay [9] is -3% (inactive). Further, in assay [10], the fluorescence ratio (interference) was 1 (inactive). For the same compound, in assay [6] (at 10 µM), the nuclear beta-catenin stimulation was 2.1% (inactive). Further, in [6] (stimulation, at 2 µM), the nuclear beta-catenin stimulation amounted to 3.2%.

On to `CC(=O)OCC1=C(C(=O)O)N2C(=O)[C@@H](NC(=O)Cc3cccs3)[C@H]2SC1`, for which the glutamate uptake change in [2] is 0.12%. This compound returned an inclusion score in assay [3] of 2. This compound came in with an aggregation suppression score in [4] of 1.47. Also, the period change in assay [7] is 0.04 h (inactive). For the same compound, in assay [8], the survival was 7.08 (inactive). For the same compound, in assay [5], the parasite load remaining is 98.3% (inactive) and 75.9% (inactive) and 62% (inactive); the viability is 104% and 75.3% and 99.8%. In assay [9], the inhibition is 0% (inactive). In addition, the fluorescence ratio (interference) in assay [10] is 1 (inactive). Besides, the nuclear beta-catenin stimulation in [6] (at 10 µM) is 2.4% (inactive). In addition, the nuclear beta-catenin stimulation in [6] (stimulation, at 2 µM) is 4.2%.

With `O=C1OCCN1/N=C/c1ccc([N+](=O)[O-])o1`, the glutamate uptake change in assay [2] came out at 4.62%. Further, the inclusion score in [3] amounted to 2. The compound also showed an aggregation suppression score in assay [4] of 0.223. The nuclear beta-catenin stimulation in assay [6] (at 10 µM) is 1.7% (inactive); in assay [6] (stimulation, at 2 µM) it was -0.6%.

In assay [1], `NC(=O)N/N=C/c1ccc([N+](=O)[O-])o1` gave a normalised LDH release of 0.973. In addition, the glutamate uptake change in assay [2] is 16.7%. In assay [3], this compound registered an inclusion score of 2. The compound also came in with an aggregation suppression score in assay [4] of 0.831. In addition, the survival in assay [8] is 16.2 (inactive). For the same compound, the nuclear beta-catenin stimulation is 7.6% (inactive) in assay [6] (at 10 µM) and 2% in assay [6] (stimulation, at 2 µM).

Take `O=c1[nH]cnc2c1ncn2[C@@H]1O[C@H](CO)[C@@H](O)[C@H]1O`: the nuclear beta-catenin stimulation was -1% (inactive) in [6] (at 10 µM) and 3.1% in [6] (stimulation, at 2 µM).

`CCN(CC)CCNc1ccc(CO)c2sc3ccccc3c(=O)c12` had a normalised LDH release in [1] of 0.8. Further, the glutamate uptake change in [2] was found to be 14.7%. The aggregation suppression score in [4] was determined as 0.977. For the same compound, the survival in assay [8] was 1.33 (inactive). Besides, the nuclear beta-catenin stimulation was 63.7% (active) in assay [6] (at 10 µM) and 1.8% in assay [6] (stimulation, at 2 µM).

The compound `O=C(Nc1ccc([N+](=O)[O-])cc1Cl)c1cc(Cl)ccc1O` came in with a normalised LDH release in [1] of -0.146. For the same compound, the glutamate uptake change in assay [2] is -52.2%. Besides, the aggregation suppression score in assay [4] was 0.882. In addition, in assay [7], the period change was 0.06 h (inactive). The survival in assay [8] is 1.67 (inactive). In addition, in assay [5], the parasite load remaining is -1.67% (inactive) and -1.04% (inactive) and -2.1% (inactive); the viability was 26.1% and 53.7% and 67.1%. In assay [9], the inhibition is -2% (inactive). The fluorescence ratio (interference) in assay [10] is 1 (inactive). For the same compound, the nuclear beta-catenin stimulation in assay [6] (at 10 µM) was 56.2% (active). In [6] (stimulation, at 2 µM), the nuclear beta-catenin stimulation was found to be 33.1%.

In the case of `Nc1ccc(C(=O)O)c(O)c1`, in assay [2], the glutamate uptake change was determined as 2.47%. The inclusion score in [3] is 2. Further, the aggregation suppression score in assay [4] stood at 1.24. Besides, the nuclear beta-catenin stimulation in [6] (at 10 µM) is 0.9% (inactive); in assay [6] (stimulation, at 2 µM), 1.5%.

With `Cc1ccc2c(Cl)cc(Cl)c(O)c2n1`, the nuclear beta-catenin stimulation in assay [6] (at 10 µM) is 0.6% (inactive); in assay [6] (stimulation, at 2 µM), -1%.

`CCOC(=O)[C@H](CCc1ccccc1)N[C@@H](C)C(=O)N1CCC[C@H]1C(=O)O`: in assay [2], the glutamate uptake change was -6.34%. The compound further came in with an inclusion score in assay [3] of 2. The compound also returned an aggregation suppression score in assay [4] of 1.1. The nuclear beta-catenin stimulation was 4.4% (inactive) in assay [6] (at 10 µM) and 1.5% in assay [6] (stimulation, at 2 µM).

For `C[n+]1c2cc(N)ccc2cc2ccc(N)cc21` (tested in a mixture with another compound), the nuclear beta-catenin stimulation in assay [6] (at 10 µM) was 123% (active); in assay [6] (stimulation, at 2 µM), 8%.

As for `O=c1cc(CO)occ1O`, the glutamate uptake change in assay [2] worked out at 5.22%. The inclusion score in assay [3] was 2. Also, the aggregation suppression score in [4] stood at 1.36. Besides, the nuclear beta-catenin stimulation in assay [6] (at 10 µM) was 2.6% (inactive); in assay [6] (stimulation, at 2 µM), 0.4%.

Turning to `CCO/C([O-])=N/c1c[n+](N2CCOCC2)no1`, the glutamate uptake change in assay [2] is 3.92%. In addition, the inclusion score in assay [3] was found to be 2. Also, the aggregation suppression score in assay [4] was determined as 1.23. For the same compound, the period change in [7] was 0.065 h (inactive). The survival in assay [8] was 4.75 (inactive). Moreover, the nuclear beta-catenin stimulation in assay [6] (at 10 µM) was 0.8% (inactive); in [6] (stimulation, at 2 µM) it was 1.2%.

In the case of `CC(=O)OCC1=C(C(=O)O)N2C(=O)[C@@H](NC(=O)CSc3ccncc3)[C@H]2SC1`, in [2], the glutamate uptake change is -2.14%. The compound further displayed an inclusion score in assay [3] of 2. In assay [4], this compound yielded an aggregation suppression score of 1.12. For the same compound, in assay [7], the period change was 0.035 h (inactive). Moreover, the survival in assay [8] was 1.83 (inactive). Besides, in assay [5], the parasite load remaining is 79.7% (inactive) and 64.8% (inactive); the viability is 79.3% and 105%. In assay [6] (at 10 µM), the nuclear beta-catenin stimulation is -0.8% (inactive). Moreover, the nuclear beta-catenin stimulation in assay [6] (stimulation, at 2 µM) was 1.1%.

In the case of `Cc1ccc(C(=O)C(C)CN2CCCCC2)cc1` (stereo not drawn), in [1], the normalised LDH release was 0.861. Besides, the glutamate uptake change in [2] was -0.03%. The same compound displayed an inclusion score in assay [3] of 1.5. This compound yielded an aggregation suppression score in assay [4] of 0.367. Besides, in assay [5], the parasite load remaining is 97.6% (inactive) and the viability was found to be 70.5%. Besides, in assay [6] (at 10 µM), the nuclear beta-catenin stimulation is 1.5% (inactive). Also, in assay [6] (stimulation, at 2 µM), the nuclear beta-catenin stimulation turned out to be 4.3%.

With `Nc1ccc(S(=O)(=O)Nc2ccnn2-c2ccccc2)cc1`, the glutamate uptake change in assay [2] amounted to 16.6%. Also, in assay [3], the inclusion score was determined as 2. The aggregation suppression score in assay [4] was determined as 0.956. In assay [7], the period change was 0.065 h (inactive). Moreover, the survival in assay [8] was 28 (inactive). In addition, in assay [5], the parasite load remaining is 33% (inactive) and 120% (inactive) and 106% (inactive); the viability was 49.4% and 69.4% and 93.2%. Besides, the inhibition in assay [9] was 1% (inactive). Moreover, the fluorescence ratio (interference) in assay [10] was 1 (inactive). For the same compound, the nuclear beta-catenin stimulation in assay [6] (at 10 µM) was 0.1% (inactive). The nuclear beta-catenin stimulation in assay [6] (stimulation, at 2 µM) was -0.2%.

Consider `C[C@]12CCC(=O)C=C1CC[C@@H]1[C@@H]2[C@@H](O)C[C@@]2(C)[C@H]1CC[C@]2(O)C(=O)COP(=O)(O)O`, for which the nuclear beta-catenin stimulation in assay [6] (at 10 µM) was -0.6% (inactive); in [6] (stimulation, at 2 µM) it was -0.1%.

On to `Cn1cnc2c1c(=O)[nH]c(=O)n2C`, for which the glutamate uptake change in [2] was -19.3%. In [3], this compound returned an inclusion score of 1.5. Further, the aggregation suppression score in [4] worked out at 1.09. Moreover, in [7], the period change is -0.055 h (inactive). The survival in assay [8] was 3.33 (inactive). Also, in assay [5], the parasite load remaining is 101% (inactive) and 137% (inactive) and 62.6% (inactive); the viability was 101% and 74.3% and 103%. In [9], the inhibition is -5% (inactive). Also, in assay [10], the fluorescence ratio (interference) was 1 (inactive). Also, the nuclear beta-catenin stimulation in assay [6] (at 10 µM) is 0.9% (inactive). In assay [6] (stimulation, at 2 µM), the nuclear beta-catenin stimulation is 1%.

A word on the viability: it is a read-out of living cells in per cent, often relative to untreated cells. One may read the inhibition as the relative decrease from the control value, in per cent.
